Key:
Assay in all cases: yeast three-hybrid, YBZ-1, SC-Leu-His + 0.5 mM 3-AT, 4 days
Details in all cases: tags: N-Gal4 AD-HA kept; label: inside an RPR1-promoter hybrid RNA with tandem MS2 sites; ssRNA
[1] = molecular target: PUM1 PUF domain R5-KWG (Homo sapiens, UniProt Q14671 828-1176, C1007K;R1008W;Q1011G)
Outline: (§1)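 Repeat regions from input (SC-Leu) and selection (SC-Leu-His + 0.5 mM 3-AT) plates were PCR-amplified and Illumina-sequenced after four days of growth. The cells were strain YBZ-1 with a LexA–MS2 coat fusion and a HIS3 reporter, co-expressing Pumilio-1 PUF domain libraries and matching RNA elements from a centromeric plasmid. The interaction score is the log change in variant frequency from input to selection, taken in log2 with a pseudocount of 1 for absent variants.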

[2] = molecular target: PUM1 PUF domain R5-RGD (Homo sapiens, UniProt Q14671 828-1176, C1007R;R1008G;Q1011D)
Outline: as §1

[3] = molecular target: PUM1 PUF domain R5-DFW (Homo sapiens, UniProt Q14671 828-1176, C1007D;R1008F;Q1011W)
Outline: as §1

[4] = molecular target: PUM1 PUF domain R3-DRL (Homo sapiens, UniProt Q14671 828-1176, C935D;Q939L)
Outline: as §1

[5] = molecular target: PUM1 PUF domain R4-DFA (Homo sapiens, UniProt Q14671 828-1176, N971D;H972F;Q975A)
Outline: as §1

[6] = molecular target: T1, PUM1 PUF domain R6-SFR (Homo sapiens, UniProt Q14671 828-1176, N1043S;Y1044F;Q1047R)
T1 sequence: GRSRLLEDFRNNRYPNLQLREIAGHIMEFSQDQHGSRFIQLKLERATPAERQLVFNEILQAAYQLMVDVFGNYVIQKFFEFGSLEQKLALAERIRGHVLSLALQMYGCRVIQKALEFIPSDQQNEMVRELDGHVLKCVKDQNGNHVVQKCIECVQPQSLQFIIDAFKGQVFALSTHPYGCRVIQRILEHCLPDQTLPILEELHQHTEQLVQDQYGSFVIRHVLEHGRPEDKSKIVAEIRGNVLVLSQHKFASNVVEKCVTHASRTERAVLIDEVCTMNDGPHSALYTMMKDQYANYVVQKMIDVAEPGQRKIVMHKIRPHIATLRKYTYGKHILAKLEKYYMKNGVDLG
Outline: as §1

[7] = molecular target: PUM1 PUF domain R8-KFP (Homo sapiens, UniProt Q14671 828-1176, N1122K;Y1123F;Q1126P)
Outline: as §1

[8] = molecular target: PUM1 PUF domain R7-GVK (Homo sapiens, UniProt Q14671 828-1176, S1079G;N1080V;E1083K)
Outline: as §1

[9] = molecular target: PUM1 PUF domain R7-GTR (Homo sapiens, UniProt Q14671 828-1176, S1079G;N1080T;E1083R)
Outline: as §1

[10] = molecular target: PUM1 PUF domain R3-SLE (Homo sapiens, UniProt Q14671 828-1176, C935S;R936L;Q939E)
Outline: as §1

GGCUAGAACUAGUGGAUCCCCCGGCGCCCGGCGGCUCGAGCCCGGGUAAGUGUCAAUAGUCUGCAUGCCGCCGGGCGCCAUGCCUGCAGGUCGACUCUAGAAAACAUG
binding signal [1]: 4.46 log2 enrichment (interaction score) | binding signal [2]: 3.87 log2 enrichment (interaction score) | binding signal [3]: 2.86 log2 enrichment (interaction score)

GGCUAGAACUAGUGGAUCCCCCGGCGCCCGGCGGCUCGAGCCCGGGUAAGUGUAAAUAGUCUGCAUGCCGCCGGGCGCCAUGCCUGCAGGUCGACUCUAGAAAACAUG
binding signal [4]: 3.71 log2 enrichment (interaction score) | binding signal [5]: 2.78 log2 enrichment (interaction score) | binding signal [6]: 6.56 log2 enrichment (interaction score) | binding signal [7]: 4.88 log2 enrichment (interaction score)

GGCUAGAACUAGUGGAUCCCCCGGCGCCCGGCGGCUCGAGCCCGGGUAAGUUUAAAUAGUCUGCAUGCCGCCGGGCGCCAUGCCUGCAGGUCGACUCUAGAAAACAUG
binding signal [8]: 4.74 log2 enrichment (interaction score) | binding signal [9]: 4.38 log2 enrichment (interaction score)

GGCUAGAACUAGUGGAUCCCCCGGCGCCCGGCGGCUCGAGCCCGGGUAAGUGUAAGUAGUCUGCAUGCCGCCGGGCGCCAUGCCUGCAGGUCGACUCUAGAAAACAUG
binding signal [10]: 3.8 log2 enrichment (interaction score)

GGCUAGAACUAGUGGAUCCCCCGGCGCCCGGCGGCUCGAGCCCGGGUAAGUGUACAUAGUCUGCAUGCCGCCGGGCGCCAUGCCUGCAGGUCGACUCUAGAAAACAUG
binding signal [5]: 6.02 log2 enrichment (interaction score)

GGCUAGAACUAGUGGAUCCCCCGGCGCCCGGCGGCUCGAGCCCGGGUAAGUGCAAAUAGUCUGCAUGCCGCCGGGCGCCAUGCCUGCAGGUCGACUCUAGAAAACAUG
binding signal [6]: 7.11 log2 enrichment (interaction score)

GGCUAGAACUAGUGGAUCCCCCGGCGCCCGGCGGCUCGAGCCCGGGUAAGCGUAAAUAGUCUGCAUGCCGCCGGGCGCCAUGCCUGCAGGUCGACUCUAGAAAACAUG
binding signal [7]: 3.9 log2 enrichment (interaction score)

— PMC8384837, “Expanding the binding specificity for RNA recognition by a PUF domain”
